PostGolgi yeast: growth inhibition of a yeast mutant, post-Golgi transport screen; post-Golgi transport phenotypic cell assay; inhibition, % at 10 µM; 0.9% of 98,000 active; AID 739;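 further: yeast cells grown in 1536-well plates; yeast grown about 18 h at 30C before absorbance read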
TNAP act mid DEA: activators of human TNAP at intermediate phosphate acceptor | P05186 | 64,000 tested, under 10 active | activation factor at 20 µM | purified TNAP, CDP-star luminescence, 100 mM DEA, 30 min; active compounds read high; scale: 0 levamisole-inhibited, 1 vehicle-only enzyme | AID 813;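 active means activation factor of at least 2 at 20 µM, relative to controls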
PostGolgi ctrl: inhibits growth of the yeast control strain | 5% of 98,000 active | inhibition, % at 10 µM | efflux-deficient yeast background strain, growth absorbance A615, 16 h
Smad3 inh: Smad3 (human) transcription factor binding inhibition; P84022; TR-FRET Smad3/Dy647-FoxH1 peptide binding, europium anti-His; inhibition, % at 25 µM; 0.29% of 88,000 active;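 active means compounds that reduce the energy-transfer binding signal between the protein and its labelled peptide by more than half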;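 further: 0% = Smad3 plus labelled peptide maximal FRET and 100% = peptide-only background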
Cav32 inh: human Cav3.2 channel inhibition, primary screen. O95180. Cav3.2-expressing cells, Fluo-4 calcium fluorescence FDSS; active compounds read low. B-score at 10 µM. 4% of 100,000 active. AID 449739;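 active means single-dose well whose peak fluorescence ratio is a statistical outlier from its plate by either plate-standardised score or position-corrected B-score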
DAT uptake mod: human DAT dopamine uptake with cocaine, either direction; Q01959; LLC-PK1 hDAT cells, [14C]-dopamine uptake with cocaine IC80; actives deviate in either direction; B-score at 10 µM; 1.3% of 110,000 active; AID 449768;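 active means Z score or B-score, a plate-position-corrected score, falls beyond the plate's 99.7% confidence bounds, in either direction; inactive means both scores lie inside the 99.7% bounds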;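 further: scored against the spread of the other compound wells on the same plate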
Starred values were filed as active, the others as inactive; · = no result shown. Only some compounds are listed: those with a hit (about 8.7% of all), similar ones and a draw of the others. Unless noted, no stated cut-off is given here; in the data, active means inhibition above about 30%; inactive means the rest.

SMILES	PostGolgi yeast	TNAP act mid DEA	PostGolgi ctrl	Smad3 inh	Cav32 inh	DAT uptake mod
Cc1cccc(NC(=O)c2nc[nH]c2C(=O)N[C@@H](CC(C)C)C(=O)OC(C)(C)C)c1	·	·	·	·	1.1	2.7*
O=C(c1cc(-c2ccc(Cl)cc2)n(-c2ccc(Cl)cc2)n1)N1CCOCC1	9	·	38*	·	-2.4	0.45
CCOC(=O)/C=C1\SCC(=O)N1CC(=O)Nc1ccccc1OC(F)F	-3	1	5	4	1	-0.014
O=C(c1cc2ccccc2oc1=O)N1CCN(c2ccc(N3CCOCC3)nn2)CC1	-10	0.8	-4	-5	·	0.54
COc1ccccc1N1CCN(C(=O)c2ccc(Cl)c(S(=O)(=O)NCc3ccco3)c2)CC1	9	·	6	1	-0.31	-0.0039
O=C(NCC(=O)N(Cc1ccccc1)C(C(=O)NCC1CCCO1)c1ccccc1)c1cccs1 (configuration not stated)	-7	·	6	·	0.0075	-0.016
O=S(=O)(c1ccc(-c2nc3ccccc3s2)cc1)N1CCCC1	-6	·	4	-4	-0.13	-0.25
CN(C)c1ccc(C2C=C(c3ccc(Cl)cc3OC(F)F)Nc3ncnn32)cc1 (configuration not stated)	3	1	31*	7	-5.9*	0.21
CCOC(=O)c1nnc(-c2cccs2)nc1Oc1ccccc1C(=O)OC	20	·	9	1	-0.77	-1.9
CC(C)C(c1nnnn1Cc1ccco1)N1CCN(c2cccc(Cl)c2)CC1 (configuration not stated)	2	1	21	-16	-3.8*	0.086
CC1=C(C(=O)OCC2CCCO2)C(c2ccncc2)C2=C(CC(C)(C)CC2=O)N1 (configuration not stated)	18	0.9	1	2	0.44	0.28
Cn1cnc([N+](=O)[O-])c1[Se]c1nc(N)nc2c1ncn2[C@H]1O[C@@H](CO)[C@H](O)[C@H]1O	·	·	·	75*	·	·
CCN1C(=O)C(O)(CC(=O)c2cc(C)ccc2C)c2ccccc21 (configuration not stated)	15	1	9	-10	-1.2	0.18
O=C(NN=C1c2ccccc2-c2ccccc21)c1ccccc1Br	0	·	3	·	-4*	1.2
O=C(COC(=O)CC1CC2CCC1C2)NC(=O)NCc1ccco1 (configuration not stated)	0	·	5	4	-2.2	-1
O=C(Oc1ccc(F)cc1C(=O)/C=C/c1cccs1)c1cccc([N+](=O)[O-])c1	2	·	19	-4	-1.7	-0.048
COc1ccc(C(=O)c2c(C(F)(F)F)oc3c2C(=O)c2ccccc2C3=O)cc1	84*	·	46*	19	-1.4	-2.2
Cc1ccc(C2=N/C(=C\N3CCCCC3)C(=O)O2)cc1	-4	·	7	10	0.59	-0.089
O=C(NCc1ccco1)C(c1ccc(F)cc1)N(CC1CCCO1)C(=O)Cn1nnc2ccccc21 (configuration not stated)	-7	0.9	-10	11	-4.9*	-0.03
CSc1nc(SCC(=O)NCc2ccco2)c2c3c(sc2n1)CN(C)CC3	1	0.9	8	11	-0.35	-0.78
C=CCn1c2ccccc2c2nnc(SCCCn3c(=O)[nH]c4ccccc43)nc21	-17	0.9	26	·	-3	3.7*
CC(C)(C)c1ccccc1OCCCCCNCCO	7	1	3	8	-0.078	-0.39
COc1cc(CN(C)CCc2ccccn2)cc(OC)c1OC	-1	1	7	·	·	1.6
CO/N=C(\Cn1ncc(NC2CCCCC2)c(Br)c1=O)c1ccc(Cl)cc1	23	·	76*	6	0.86	0.49
CCCCOC(=O)c1ccc(-c2ccc(/C=N/NC(=S)NCC)o2)cc1	-10	·	-4	·	0.24	-0.76
CCCSc1nc(NCc2ccco2)c2c3c(sc2n1)COC(C)(C)C3	-1	·	47*	-6	-5.6*	1.3
CCn1c(CNC(=O)COc2ccc(C(C)C)cc2)nnc1SCC(=O)Nc1ccccc1C(C)C	2	·	43*	·	-2.3	2.4*
Cc1onc(-c2ccccc2Cl)c1C(=O)OCC(=O)N1CCCc2ccccc21	-2	1	4	-12	-7.4*	1.7
Cc1nc(C(=O)Nc2ccc(Cl)cc2)nn1-c1ccc([N+](=O)[O-])cc1	25	·	6	·	0.23	-0.33
Cn1c(-c2ccc3c(c2)OCO3)cnc1NCc1cccc(Cl)c1	-3	1	13	6	-4.8*	0.014

High-throughput results from PubChem.
